Test systems include NCI-H23 lung; NCI-H226 lung; HOP-62 NSCLC; NCI-H460 lung; HOP-92 NSCLC; NCI-H522 lung; A549/ATCC NSCLC; 786-0 renal; COLO 205 colon; NCI-H322M lung.
Common to all, as to test: NCI-60 one-dose screen, 48 h (100 = growth as untreated, 0 = no growth, -100 = all killed)
What all share (settings): 10 µM

Several values for one entry are separate records, joined by “and”; a condition that tells them apart may be missing. Equal entries are not always repeated. Compounds without any hit were thinned out: in the full panel of roughly 83,000, 20% have a hit.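 A percent growth of 40 corresponds to 60% growth inhibition; 0 means no net growth; -100 means all cells died. Active threshold: below 10.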 Unmarked numbers belong to inactive results. Activity calls are given as the source filed them.

In the case of `C[C@]12CC[C@H]3[C@@H](CCC4=CC(=O)CC[C@@H]43)[C@@H]1CC[C@@H]2OC(=O)N(CCCl)N=O`, the growth in the test on NCI-H23 lung is 55.7%; with NCI-H226 lung it was 55.8%; with HOP-62 NSCLC, 44.8%; in the test with NCI-H460 lung, -37.9% (active); in the test with HOP-92 NSCLC, -11% (active); in the test on NCI-H522 lung, 39.7%. For the same molecule, the growth in the test with A549/ATCC NSCLC was 40.7%; with 786-0 renal, 17.9%; in the test with COLO 205 colon, 58.8%.
With `COc1ccccc1/C=C/[N+](=O)[O-]`, the growth in the test on NCI-H23 lung was 74.9%; in the test with NCI-H226 lung, 96.1%; in the test with NCI-H322M lung, 102%; with HOP-62 NSCLC, 97.1%; in the test on NCI-H460 lung it was 74.4%; with NCI-H522 lung, 62.6%. For the same molecule, the growth in the test on A549/ATCC NSCLC is 75.5%; in the test on 786-0 renal, 93.1%; with COLO 205 colon, 79.3%.
`NC(Cc1ccccc1)c1ccccc1` (centres undefined): the growth was 97.7% and 105% with NCI-H23 lung; 91.9% and 97.7% with NCI-H226 lung; 102% and 103% in the test with NCI-H322M lung; 105% with HOP-62 NSCLC; 107% and 111% with NCI-H460 lung; 94.5% in the test with NCI-H522 lung. Besides, the growth is 111% with A549/ATCC NSCLC; 97.4% and 98.4% in the test on 786-0 renal; 103% and 105% in the test with COLO 205 colon.
Turning to `CC12OOC(c3ccccc31)c1c2ccc2ccccc12` (centres undefined), the growth is 32.7% in the test on NCI-H23 lung; 86.7% in the test on NCI-H226 lung; 73.3% with HOP-62 NSCLC; -63.2% (active) in the test on NCI-H460 lung; -61.9% (active) in the test on HOP-92 NSCLC; -91.2% (active) in the test on NCI-H522 lung. In addition, the growth with A549/ATCC NSCLC is 65.4%; with 786-0 renal it was 66.1%; in the test on COLO 205 colon, -65.4% (active).
On to `O=C1C(=O)c2ccccc2-c2ccccc21`, for which the growth in the test with NCI-H23 lung is -54.3% (active); in the test on NCI-H226 lung, -88.3% (active); with HOP-62 NSCLC it was -70% (active); in the test with NCI-H460 lung, 3.18% (active); with HOP-92 NSCLC it was -87.7% (active); with NCI-H522 lung, -58.5% (active). In addition, the growth is -47.9% (active) with A549/ATCC NSCLC, -88.2% (active) with 786-0 renal and -63.5% (active) in the test on COLO 205 colon.
With `CC/C(=C/c1ccc(OC)cc1)[N+](=O)[O-]`, the growth with NCI-H23 lung was 51.8%; in the test on NCI-H226 lung, -12.5% (active); in the test with NCI-H322M lung, 86%; in the test on HOP-62 NSCLC, 78.1%; in the test with NCI-H460 lung it was 52.7%; in the test on NCI-H522 lung, -47.7% (active). Besides, the figures for the growth in the test on A549/ATCC NSCLC, with 786-0 renal and in the test with COLO 205 colon were 62.3%, -83.5% (active) and -60.3% (active), respectively.
Regarding `O=[P+](O)c1ccccc1`, the growth in the test on NCI-H23 lung was 107%; in the test with NCI-H226 lung it was 107%; with HOP-62 NSCLC, 93.9%; in the test with NCI-H460 lung it was 106%; with HOP-92 NSCLC, 101%; in the test on A549/ATCC NSCLC, 107%. Moreover, the growth in the test with COLO 205 colon is 112%.
As to `ClCc1ccc2ccccc2n1`, the growth with NCI-H23 lung is 85.2%; in the test on NCI-H226 lung, 78.2%; in the test on HOP-62 NSCLC, 59.4%; with NCI-H460 lung it was 110%; with HOP-92 NSCLC it was 79.8%; in the test on NCI-H522 lung, 95.4%. The growth in the test on A549/ATCC NSCLC was 102%; in the test on 786-0 renal it was 103%; in the test with COLO 205 colon, 128%.
Take `[Cl][Hg][c]1ccc(Cl)s1`: the growth with NCI-H23 lung was 51.1%; with NCI-H226 lung, 50.1%; in the test on HOP-62 NSCLC, 87.8%; with NCI-H460 lung, 83.7%; in the test with HOP-92 NSCLC, -70% (active); in the test on NCI-H522 lung it was -98.1% (active). The growth is 97.2% in the test on A549/ATCC NSCLC, -54.5% (active) in the test on 786-0 renal and -81.2% (active) in the test with COLO 205 colon.
For `COc1ccc(/C=C\[N+](=O)[O-])cc1OC`, the growth was 83.9% and 65.5% in the test on NCI-H23 lung; 101% and 77.5% in the test on NCI-H226 lung; 107% and 88% with HOP-62 NSCLC; 45.6% and 63.3% with NCI-H460 lung; 92.8% and 82.3% in the test with HOP-92 NSCLC; 80.6% and 75.6% in the test on NCI-H522 lung. For the same molecule, the growth is 67.9% and 68.7% in the test on A549/ATCC NSCLC; 96.4% and 47.9% in the test with 786-0 renal; 76.5% and 64.5% with COLO 205 colon.
Take `COc1cc2c(c(OC)c1OC)-c1ccc(O)c(=O)cc1[C@@H](NC(C)=O)CC2`: the growth in the test on NCI-H23 lung is 65.1%; with NCI-H226 lung it was 68.9%; with HOP-62 NSCLC, 28.9%; in the test on NCI-H460 lung, 24.6%; in the test with A549/ATCC NSCLC, 31.9%; in the test with 786-0 renal, 68.9%. Besides, the growth in the test with COLO 205 colon was 72.6%.
As to `[Cl][Hg][c]1ccc2ccccc2c1`, the growth with NCI-H23 lung is -67.1% (active); in the test on NCI-H226 lung, -20.6% (active); in the test on HOP-62 NSCLC, -79.9% (active); in the test with NCI-H460 lung, -4.3% (active); in the test on NCI-H522 lung it was -95.1% (active); in the test with A549/ATCC NSCLC, 19.6%. Moreover, the growth in the test with 786-0 renal was -92.2% (active); in the test on COLO 205 colon, -87.4% (active).
Consider `Oc1c(Cl)cc(Cl)c2ccccc12.[Cu+2]`, for which the growth was 91.4% in the test on NCI-H23 lung; 108% in the test on HOP-62 NSCLC; 99.4% in the test with NCI-H460 lung; 104% in the test on HOP-92 NSCLC; 71.2% in the test with NCI-H522 lung; 111% with A549/ATCC NSCLC. For the same molecule, the growth with 786-0 renal was 116%; in the test with COLO 205 colon it was 102%.
For `Cc1cc([N+](=O)[O-])c2ccccc2[n+]1[O-]`, the growth in the test on NCI-H23 lung was -25.5% (active) and -33.7% (active); in the test with NCI-H226 lung it was -4.63% (active) and -12.9% (active); in the test on HOP-62 NSCLC, -20.4% (active) and -36.8% (active); with NCI-H460 lung it was -26.5% (active) and -38.4% (active); with HOP-92 NSCLC it was -8.69% (active) and -36.2% (active); with NCI-H522 lung, -38.1% (active) and -83% (active). The growth in the test with A549/ATCC NSCLC was -23.4% (active) and -36.1% (active); in the test on 786-0 renal it was -31.9% (active) and -30.8% (active); in the test on COLO 205 colon, -63.1% (active) and -95.1% (active).
With `C#CC1(O)CCC(C(C)(C)C)CC1` (centres undefined), the growth was 105% in the test with NCI-H23 lung; 111% in the test with NCI-H226 lung; 115% in the test with HOP-62 NSCLC; 112% in the test on NCI-H460 lung; 87.9% with HOP-92 NSCLC; 122% with NCI-H522 lung. The growth in the test with A549/ATCC NSCLC is 94.2%; with 786-0 renal it was 107%; in the test with COLO 205 colon it was 114%.

The record behind these values is PubChem BioAssay (NCI).
